# Legend:
# [1] = target: Sphingosine kinase 1 (Homo sapiens) (UniProt Q9NYA1); details: at 1 µM;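 further: mean SPHK1 inhibition value reported from the GSK PKIS kinase panel screen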
# [2] = target: T1, Sphingosine kinase 2 (Homo sapiens) (UniProt Q9NRA0); details: at 0.1 µM
# T1 sequence (whole entry): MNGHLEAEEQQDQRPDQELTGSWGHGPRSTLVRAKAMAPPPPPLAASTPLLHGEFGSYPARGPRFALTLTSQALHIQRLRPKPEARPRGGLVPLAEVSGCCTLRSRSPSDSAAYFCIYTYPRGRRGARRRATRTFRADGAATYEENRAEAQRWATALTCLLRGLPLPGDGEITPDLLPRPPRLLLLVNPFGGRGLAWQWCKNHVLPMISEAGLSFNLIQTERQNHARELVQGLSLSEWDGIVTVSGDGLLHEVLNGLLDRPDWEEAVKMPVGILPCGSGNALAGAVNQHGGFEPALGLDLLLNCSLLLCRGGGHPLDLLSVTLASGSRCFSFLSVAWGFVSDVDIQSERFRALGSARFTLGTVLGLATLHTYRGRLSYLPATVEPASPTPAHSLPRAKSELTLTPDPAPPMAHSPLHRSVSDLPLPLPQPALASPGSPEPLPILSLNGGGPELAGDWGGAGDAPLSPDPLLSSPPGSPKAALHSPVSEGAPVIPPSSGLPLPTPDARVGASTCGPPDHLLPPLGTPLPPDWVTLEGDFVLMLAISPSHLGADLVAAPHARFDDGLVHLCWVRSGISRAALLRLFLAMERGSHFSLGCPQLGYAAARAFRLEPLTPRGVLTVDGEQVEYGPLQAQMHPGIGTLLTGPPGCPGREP
# [3] = target: T1, Sphingosine kinase 2 (Homo sapiens); details: at 1 µM
# [4] = target: Casein kinase II subunit alpha (Homo sapiens) (UniProt P68400); details: at 0.1 µM
# Sequence of Casein kinase II subunit alpha (Homo sapiens) (P68400 whole entry, looked up): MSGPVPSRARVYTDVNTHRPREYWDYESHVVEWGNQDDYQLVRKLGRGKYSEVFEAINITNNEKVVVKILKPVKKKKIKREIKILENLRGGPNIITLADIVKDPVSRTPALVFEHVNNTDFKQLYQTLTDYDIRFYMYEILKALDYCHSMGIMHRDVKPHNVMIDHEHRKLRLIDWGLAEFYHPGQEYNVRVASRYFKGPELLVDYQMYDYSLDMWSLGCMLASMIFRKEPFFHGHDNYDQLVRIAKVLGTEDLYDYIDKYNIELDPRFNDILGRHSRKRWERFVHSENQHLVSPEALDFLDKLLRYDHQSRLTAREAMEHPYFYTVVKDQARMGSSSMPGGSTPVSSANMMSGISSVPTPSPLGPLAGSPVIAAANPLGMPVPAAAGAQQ
# [5] = target: Casein kinase II subunit alpha (Homo sapiens) (UniProt P68400); details: at 1 µM
# [6] = target: T2, Inhibitor of nuclear factor kappa-B kinase subunit alpha (Homo sapiens) (UniProt O15111); details: at 0.1 µM
# T2 sequence (whole entry): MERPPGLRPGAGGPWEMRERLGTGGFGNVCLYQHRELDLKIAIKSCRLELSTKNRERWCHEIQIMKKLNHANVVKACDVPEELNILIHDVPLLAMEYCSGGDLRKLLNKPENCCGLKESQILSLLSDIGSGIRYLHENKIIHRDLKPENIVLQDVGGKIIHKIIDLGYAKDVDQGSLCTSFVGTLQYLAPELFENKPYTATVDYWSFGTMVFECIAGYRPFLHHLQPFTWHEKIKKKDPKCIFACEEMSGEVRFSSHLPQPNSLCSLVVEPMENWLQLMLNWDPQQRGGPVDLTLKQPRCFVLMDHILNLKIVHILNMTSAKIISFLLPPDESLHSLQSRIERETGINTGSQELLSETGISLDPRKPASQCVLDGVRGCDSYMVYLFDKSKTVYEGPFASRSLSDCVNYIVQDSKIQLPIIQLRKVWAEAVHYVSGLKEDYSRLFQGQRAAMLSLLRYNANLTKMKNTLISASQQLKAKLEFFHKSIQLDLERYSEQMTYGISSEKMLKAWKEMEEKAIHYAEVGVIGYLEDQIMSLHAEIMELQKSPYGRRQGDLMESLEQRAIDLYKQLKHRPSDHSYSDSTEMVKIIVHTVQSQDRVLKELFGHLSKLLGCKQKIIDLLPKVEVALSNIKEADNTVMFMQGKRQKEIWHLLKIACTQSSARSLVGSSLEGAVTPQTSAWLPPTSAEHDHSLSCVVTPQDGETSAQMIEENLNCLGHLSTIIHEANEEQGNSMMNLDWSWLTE
# [7] = target: T2, Inhibitor of nuclear factor kappa-B kinase subunit alpha (Homo sapiens); details: at 1 µM
# [8] = target: T3, Inhibitor of nuclear factor kappa-B kinase subunit beta (Homo sapiens) (UniProt O14920); details: at 0.1 µM
# T3 sequence (whole entry): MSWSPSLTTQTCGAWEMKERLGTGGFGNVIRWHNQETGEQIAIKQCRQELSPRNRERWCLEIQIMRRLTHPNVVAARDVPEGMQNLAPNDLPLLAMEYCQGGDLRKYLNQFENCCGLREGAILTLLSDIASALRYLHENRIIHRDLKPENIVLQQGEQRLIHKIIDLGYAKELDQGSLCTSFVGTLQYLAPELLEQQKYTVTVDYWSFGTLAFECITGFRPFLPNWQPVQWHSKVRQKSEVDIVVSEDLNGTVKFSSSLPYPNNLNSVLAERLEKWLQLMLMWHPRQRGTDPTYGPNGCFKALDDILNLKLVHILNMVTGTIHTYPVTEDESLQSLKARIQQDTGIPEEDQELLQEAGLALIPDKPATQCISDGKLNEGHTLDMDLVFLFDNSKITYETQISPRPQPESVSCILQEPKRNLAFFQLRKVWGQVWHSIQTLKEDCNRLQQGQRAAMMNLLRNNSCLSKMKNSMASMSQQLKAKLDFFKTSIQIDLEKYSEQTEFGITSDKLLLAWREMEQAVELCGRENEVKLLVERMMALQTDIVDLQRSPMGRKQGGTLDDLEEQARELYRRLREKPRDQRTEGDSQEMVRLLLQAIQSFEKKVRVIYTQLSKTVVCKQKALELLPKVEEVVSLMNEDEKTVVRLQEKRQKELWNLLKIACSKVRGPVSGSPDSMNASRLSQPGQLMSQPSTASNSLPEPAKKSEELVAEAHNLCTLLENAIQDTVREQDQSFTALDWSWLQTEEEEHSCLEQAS
# [9] = target: T3, Inhibitor of nuclear factor kappa-B kinase subunit beta (Homo sapiens); details: at 1 µM
# [10] = target: T4, Inhibitor of nuclear factor kappa-B kinase subunit epsilon (Homo sapiens) (UniProt Q14164); details: at 0.1 µM
# T4 sequence (whole entry): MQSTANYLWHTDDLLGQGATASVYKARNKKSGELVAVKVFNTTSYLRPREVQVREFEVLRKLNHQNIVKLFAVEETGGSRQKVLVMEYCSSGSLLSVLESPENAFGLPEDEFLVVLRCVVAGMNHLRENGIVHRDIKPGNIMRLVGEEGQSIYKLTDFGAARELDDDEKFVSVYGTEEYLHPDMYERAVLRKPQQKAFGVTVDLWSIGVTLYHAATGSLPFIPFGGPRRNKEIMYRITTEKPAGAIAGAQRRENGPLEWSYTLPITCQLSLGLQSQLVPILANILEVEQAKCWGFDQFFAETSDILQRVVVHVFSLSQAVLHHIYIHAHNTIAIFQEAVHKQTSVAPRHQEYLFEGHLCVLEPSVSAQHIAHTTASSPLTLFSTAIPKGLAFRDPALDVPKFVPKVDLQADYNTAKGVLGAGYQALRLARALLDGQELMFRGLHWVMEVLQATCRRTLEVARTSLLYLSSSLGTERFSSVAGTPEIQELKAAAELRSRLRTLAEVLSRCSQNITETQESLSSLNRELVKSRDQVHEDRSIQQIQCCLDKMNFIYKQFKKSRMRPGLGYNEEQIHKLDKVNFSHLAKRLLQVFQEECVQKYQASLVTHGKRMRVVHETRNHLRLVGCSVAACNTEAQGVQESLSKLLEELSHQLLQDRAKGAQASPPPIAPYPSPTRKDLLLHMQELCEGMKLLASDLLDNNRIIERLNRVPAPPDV
# [11] = target: T4, Inhibitor of nuclear factor kappa-B kinase subunit epsilon (Homo sapiens); details: at 1 µM
# [12] = target: T5, Serine/threonine-protein kinase Nek1 (Homo sapiens) (UniProt Q96PY6); details: at 0.1 µM
# T5 sequence (whole entry): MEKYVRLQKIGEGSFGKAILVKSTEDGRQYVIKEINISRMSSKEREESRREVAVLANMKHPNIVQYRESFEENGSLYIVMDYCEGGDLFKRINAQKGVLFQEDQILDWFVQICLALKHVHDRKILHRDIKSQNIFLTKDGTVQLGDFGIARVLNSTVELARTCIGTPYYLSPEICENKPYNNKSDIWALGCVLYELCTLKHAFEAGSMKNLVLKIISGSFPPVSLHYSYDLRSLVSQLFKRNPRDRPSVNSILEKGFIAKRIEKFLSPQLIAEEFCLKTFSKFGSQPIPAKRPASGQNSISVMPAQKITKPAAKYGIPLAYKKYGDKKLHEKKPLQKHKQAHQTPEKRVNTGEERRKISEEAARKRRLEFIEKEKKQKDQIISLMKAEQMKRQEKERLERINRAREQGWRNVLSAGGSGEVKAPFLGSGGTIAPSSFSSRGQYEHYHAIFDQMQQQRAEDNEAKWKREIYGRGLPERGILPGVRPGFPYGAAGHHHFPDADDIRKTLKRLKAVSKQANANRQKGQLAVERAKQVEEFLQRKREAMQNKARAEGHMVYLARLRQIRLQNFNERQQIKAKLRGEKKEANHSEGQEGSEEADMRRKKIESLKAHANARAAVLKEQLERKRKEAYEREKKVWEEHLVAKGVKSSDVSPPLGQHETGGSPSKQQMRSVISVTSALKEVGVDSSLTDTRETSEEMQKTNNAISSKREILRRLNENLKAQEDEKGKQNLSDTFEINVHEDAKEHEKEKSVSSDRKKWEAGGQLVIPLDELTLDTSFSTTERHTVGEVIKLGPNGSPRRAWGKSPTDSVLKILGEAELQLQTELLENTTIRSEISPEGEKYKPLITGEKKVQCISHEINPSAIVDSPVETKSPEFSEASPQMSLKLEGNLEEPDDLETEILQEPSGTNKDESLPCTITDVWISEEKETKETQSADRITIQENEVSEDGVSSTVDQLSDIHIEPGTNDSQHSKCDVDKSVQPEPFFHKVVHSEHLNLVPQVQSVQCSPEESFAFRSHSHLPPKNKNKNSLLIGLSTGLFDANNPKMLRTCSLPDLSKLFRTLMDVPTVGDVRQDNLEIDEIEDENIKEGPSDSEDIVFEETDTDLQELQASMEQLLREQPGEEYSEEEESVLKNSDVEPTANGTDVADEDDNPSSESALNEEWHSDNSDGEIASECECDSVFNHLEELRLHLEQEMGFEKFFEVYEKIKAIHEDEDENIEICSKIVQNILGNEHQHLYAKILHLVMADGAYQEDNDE
# [13] = target: T5, Serine/threonine-protein kinase Nek1 (Homo sapiens); details: at 1 µM
# [14] = target: T6, Serine/threonine-protein kinase Nek2 (Homo sapiens) (UniProt P51955); details: at 0.1 µM
# T6 sequence (whole entry): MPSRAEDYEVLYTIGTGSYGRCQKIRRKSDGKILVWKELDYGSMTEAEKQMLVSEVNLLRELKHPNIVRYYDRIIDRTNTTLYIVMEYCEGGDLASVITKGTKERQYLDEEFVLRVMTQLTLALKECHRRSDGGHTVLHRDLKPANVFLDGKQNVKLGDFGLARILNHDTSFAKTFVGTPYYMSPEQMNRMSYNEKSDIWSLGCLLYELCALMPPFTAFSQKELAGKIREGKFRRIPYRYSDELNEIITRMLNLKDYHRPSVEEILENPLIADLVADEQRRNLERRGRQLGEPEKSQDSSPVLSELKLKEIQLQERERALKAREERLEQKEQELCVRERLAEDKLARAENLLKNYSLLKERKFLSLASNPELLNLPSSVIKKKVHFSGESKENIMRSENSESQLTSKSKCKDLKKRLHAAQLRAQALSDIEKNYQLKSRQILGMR
# [15] = target: T6, Serine/threonine-protein kinase Nek2 (Homo sapiens); details: at 1 µM
# [16] = target: Serine/threonine-protein kinase Nek6 (Homo sapiens) (UniProt Q9HC98); details: at 0.1 µM
# Sequence of Serine/threonine-protein kinase Nek6 (Homo sapiens) (Q9HC98 whole entry): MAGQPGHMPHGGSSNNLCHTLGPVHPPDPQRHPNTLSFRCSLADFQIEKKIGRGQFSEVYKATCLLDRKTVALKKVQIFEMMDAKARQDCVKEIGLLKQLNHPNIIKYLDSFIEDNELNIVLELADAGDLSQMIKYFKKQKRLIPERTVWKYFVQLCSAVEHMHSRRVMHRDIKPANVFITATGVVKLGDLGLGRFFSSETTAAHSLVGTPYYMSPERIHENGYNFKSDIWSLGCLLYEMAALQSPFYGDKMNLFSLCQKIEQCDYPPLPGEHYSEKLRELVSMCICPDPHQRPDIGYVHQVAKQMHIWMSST
# [17] = target: Serine/threonine-protein kinase Nek6 (Homo sapiens) (UniProt Q9HC98); details: at 1 µM
# [18] = target: Serine/threonine-protein kinase Nek7 (Homo sapiens) (UniProt Q8TDX7); details: at 0.1 µM
# Sequence of Serine/threonine-protein kinase Nek7 (Homo sapiens) (Q8TDX7 whole entry, looked up): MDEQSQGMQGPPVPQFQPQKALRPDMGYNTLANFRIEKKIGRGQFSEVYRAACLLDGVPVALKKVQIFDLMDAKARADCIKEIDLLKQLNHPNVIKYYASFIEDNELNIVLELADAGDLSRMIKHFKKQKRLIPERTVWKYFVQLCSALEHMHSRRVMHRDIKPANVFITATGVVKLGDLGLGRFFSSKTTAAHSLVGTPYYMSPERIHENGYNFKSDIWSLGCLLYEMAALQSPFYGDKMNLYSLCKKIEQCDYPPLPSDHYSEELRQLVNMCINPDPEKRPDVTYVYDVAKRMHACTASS
# [19] = target: Serine/threonine-protein kinase Nek7 (Homo sapiens) (UniProt Q8TDX7); details: at 1 µM
# [20] = target: T7, Serine/threonine-protein kinase Nek9 (Homo sapiens) (UniProt Q8TD19); details: at 0.1 µM;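 further: reported value is the mean percent inhibition of NEK9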
# T7 sequence (whole entry): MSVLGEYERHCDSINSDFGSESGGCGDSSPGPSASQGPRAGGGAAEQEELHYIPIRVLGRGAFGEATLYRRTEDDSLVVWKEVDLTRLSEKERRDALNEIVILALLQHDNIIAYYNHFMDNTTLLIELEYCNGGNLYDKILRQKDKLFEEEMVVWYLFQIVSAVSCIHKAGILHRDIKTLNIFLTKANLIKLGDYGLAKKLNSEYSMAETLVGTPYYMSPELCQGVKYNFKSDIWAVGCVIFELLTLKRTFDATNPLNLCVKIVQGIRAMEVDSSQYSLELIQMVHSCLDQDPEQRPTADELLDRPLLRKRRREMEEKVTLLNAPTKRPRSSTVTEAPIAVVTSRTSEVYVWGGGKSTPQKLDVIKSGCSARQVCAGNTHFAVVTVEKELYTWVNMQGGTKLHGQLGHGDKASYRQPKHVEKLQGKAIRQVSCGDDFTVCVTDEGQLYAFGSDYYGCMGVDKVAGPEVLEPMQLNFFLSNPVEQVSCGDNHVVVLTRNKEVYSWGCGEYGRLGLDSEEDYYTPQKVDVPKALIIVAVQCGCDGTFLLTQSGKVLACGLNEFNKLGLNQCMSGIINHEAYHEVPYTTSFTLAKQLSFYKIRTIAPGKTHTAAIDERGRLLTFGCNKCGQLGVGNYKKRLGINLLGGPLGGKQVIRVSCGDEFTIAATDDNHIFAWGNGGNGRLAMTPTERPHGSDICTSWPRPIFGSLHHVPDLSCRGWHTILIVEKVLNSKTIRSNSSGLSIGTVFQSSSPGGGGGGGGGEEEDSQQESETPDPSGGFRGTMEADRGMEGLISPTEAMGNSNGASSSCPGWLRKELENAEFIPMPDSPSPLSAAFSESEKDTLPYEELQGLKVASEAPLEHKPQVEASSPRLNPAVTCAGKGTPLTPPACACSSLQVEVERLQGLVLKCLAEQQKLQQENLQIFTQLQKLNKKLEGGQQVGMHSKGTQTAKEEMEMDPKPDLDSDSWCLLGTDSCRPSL
# Sequence of Sphingosine kinase 1 (Homo sapiens) (Q9NYA1 whole entry): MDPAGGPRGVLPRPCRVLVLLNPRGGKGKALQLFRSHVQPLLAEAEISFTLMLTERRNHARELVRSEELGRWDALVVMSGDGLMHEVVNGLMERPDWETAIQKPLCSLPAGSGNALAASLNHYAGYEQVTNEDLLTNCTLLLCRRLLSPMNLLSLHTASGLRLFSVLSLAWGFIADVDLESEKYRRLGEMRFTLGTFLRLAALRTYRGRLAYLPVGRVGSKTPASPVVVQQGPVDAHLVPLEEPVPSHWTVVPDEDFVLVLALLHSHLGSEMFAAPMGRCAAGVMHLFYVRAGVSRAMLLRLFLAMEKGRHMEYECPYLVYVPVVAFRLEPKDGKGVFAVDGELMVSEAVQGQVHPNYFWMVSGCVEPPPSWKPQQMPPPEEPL
smiles,measurement,setting,value
CN(C)c1cc2c(Nc3ccc4nc(Cc5ccccc5)[nH]c4c3)ncnc2cn1,inhibition,[1],-4.39%
same,inhibition,[2],-0.89%
same,inhibition,[3],-0.82%
same,inhibition,[4],3.31%
same,inhibition,[5],1.45%
same,inhibition,[6],9.26%
same,inhibition,[7],9.4%
same,inhibition,[8],7.48%
same,inhibition,[9],6.68%
same,inhibition,[10],17.5%
same,inhibition,[11],16.6%
same,inhibition,[12],2.45%
same,inhibition,[13],3.05%
same,inhibition,[14],6.53%
same,inhibition,[15],8.34%
same,inhibition,[16],3.19%
same,inhibition,[17],-0.04%
same,inhibition,[18],6.44%
same,inhibition,[19],4.66%
same,inhibition,[20],14.3%

# From ChEMBL document CHEMBL1961873, “Compounds: GSK PKIS; Assays: Nanosyn kinase panel” (2012)
